High-throughput results from PubChem.
Rows were chosen to be rich in hits. Some 3.5% of all compounds tested hit in one or more screens of this group.
rCAG RNA binder: binds r(CAG) RNA repeats; hit rate 1.3% among 370,000; inhibition, % at 3 µM; AID 651821; r(CAG) RNA repeat, TO-PRO-1 dye displacement fluorescence;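 active = inhibition above the plate cutoff, the mean of all test compounds on that plate plus 3 SD, cut at about 35% in these data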;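 also: 0% = DMSO alone and 100% = 100 µM mitoxantrone as full dye displacement; higher means more dye released from RNA so lower well fluorescence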
LEDGF integ inh: blocks HIV-1 LEDGF/p75-dependent DNA integration; TR-FRET IN-LEDGF/p75 DNA integration, Eu/Cy5; inhibition, % at 3.7 µM; hit rate 0.64% among 370,000;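 active = inhibition above the screen-wide mean plus 3 SD, cut at about 13% in these data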;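 also: signal is the Cy5 over europium emission ratio at 671 and 618 nm; 0% = plate median of compound wells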
PG9 Ab binder: binds the HIV-1 gp120 antibody PG9; TR-FRET gp120-PG9 antibody binding; inhibition, % at 6.7 µM; hit rate 0.43% among 360,000; in the data active = inhibition above about 8.5%
DNMT1 block: DNMT1 (human) enzyme inhibition; P26358; DNMT1 molecular beacon, Hinp1I cleavage, fluorescence; inhibition (reported as % activation of signal), % at 10 µM; hit rate 0.83% among 360,000; in the data active = inhibition above about 50%
MBD2 DNA inh: blocks human MBD2 binding to methylated DNA. Q9UBB5. hit rate 0.31% among 370,000. TR-FRET, MBD2 binding to methylated oligonucleotide. inhibition, % at 4.4 µM; in the data active = inhibition above about 13%
Target sequence (Q9UBB5 whole entry, looked up): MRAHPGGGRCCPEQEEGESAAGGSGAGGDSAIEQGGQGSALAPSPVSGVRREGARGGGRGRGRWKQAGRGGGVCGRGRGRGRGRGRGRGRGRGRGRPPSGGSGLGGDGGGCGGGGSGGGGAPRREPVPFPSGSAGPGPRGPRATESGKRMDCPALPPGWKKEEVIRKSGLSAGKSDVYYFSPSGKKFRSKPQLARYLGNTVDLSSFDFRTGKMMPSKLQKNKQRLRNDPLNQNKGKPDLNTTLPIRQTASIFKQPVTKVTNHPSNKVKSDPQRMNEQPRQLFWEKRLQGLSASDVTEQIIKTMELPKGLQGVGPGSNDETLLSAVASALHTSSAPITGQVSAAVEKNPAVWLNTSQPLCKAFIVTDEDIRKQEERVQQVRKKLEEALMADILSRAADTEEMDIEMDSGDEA
UHRF1 binding: human UHRF1 methylated DNA binding inhibitors; inhibition, % at 4.4 µM; UHRF1 binding to methylated oligo, TR-FRET; Q96T88; hit rate 0.75% among 370,000; in the data active = inhibition above about 21%;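 also: UHRF1 SRA domain binding a hemimethylated CpG hairpin DNA probe; 0% = median of test compound wells and 100% = reference inhibitor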
Beacon interf DR: beacon fluorescence artifact, dose response counter-screen. molecular beacon fluorescence, spectral interference counter-screen. 200 tested, under 10 active. shares compounds with DNMT1 block. AID 602382. IC50, µM; call rule not given here
DNMT1 inh conf: DNMT1 inhibition confirmation, single concentration. shares compounds with DNMT1 block. DNMT1 molecular beacon HinP1I cleavage, fluorescence. inhibition, % at 10 µM. hit rate 8% among 2,300. AID 602385;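 active = average inhibition of at least 30% in the single-concentration confirmation test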
Beacon interf: beacon fluorescence artifact counter-screen. shares compounds with DNMT1 block. DNMT1 molecular beacon spectral interference counterscreen, fluorescence 485/520. activation (fluorescence interference), % at 10 µM. hit rate 1% among 2,300. AID 602387;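 active = activation of at least 30% at 10 µM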;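 also: DNMT1 catalytic domain with a HinP1I cleavage step and a FAM/dabcyl DNA beacon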
Starred values were filed as active, the others as inactive; . = no result given.

SMILES | rCAG RNA binder | LEDGF integ inh | PG9 Ab binder | DNMT1 block | MBD2 DNA inh | UHRF1 binding | DNMT1 inh conf | Beacon interf | others
N#Cc1c(NC(=O)CSc2nnc(-c3ccco3)n2-c2ccccc2)sc2c1CCC2 | 12.3 | 0.9 | -2.7 | 67.1* | -0.4 | -1.8 | 0.2 | 2.5
CC(C)(C)NC(=O)Cc1ccc(S(=O)(=O)N2CCCC2)s1 | 14.3 | 4.7 | -0.4 | 72.2* | 4.1 | 3.7 | 2.7 | -1.4
CN(Cc1ccccc1)S(=O)(=O)c1cccc(C(=O)OCC2CCCCC2)c1 | 2.8 | -0.4 | . | . | 2.4 | 2.5 | . | .
COc1ccc(C(=O)NNC(=S)NC(=O)/C=C/c2cccs2)cc1 | 0.0 | 0.8 | -1.9 | 0.9 | 1.2 | 0.0 | . | .
O=C(O)/C=C/c1ccc([N+](=O)[O-])o1 | 1.6 | 12.2 | 3.2 | 74.9* | 2.9 | 12.3 | 5.2 | 1.9
COCC(=O)N(C)C[C@H]1N[C@@](C)(C(=O)OC)[C@H]2C(=O)N(C)C(=O)[C@@H]12 | 2.8 | 2.6 | -1.2 | 85.7* | -7.6 | -0.2 | -0.2 | 3.0
O=C(NC1CCCC1)C(C1CC1)n1c(-c2ccccn2)nc2ccccc21 (stereo not given) | -0.3 | -1.6 | -0.1 | . | 1.8 | -1.5 | . | .
OC(CN1CCOCC1)c1ccc(F)cc1 (stereo not given) | -4.3 | 2.5 | -2.5 | 77.0* | -3.8 | 14.1 | 3.2 | 2.0
N#Cc1c2ccc(OCC(=O)NCc3ccco3)cc2n2ccccc12 | 7.3 | 1.3 | -2.8 | 61.9* | -2.1 | 5.7 | 1.4 | 0.1
CCCCCOC(=O)Cn1c(=O)oc2ccc(C)cc21 | -6.3 | -4.2 | -1.9 | 72.5* | -0.4 | -1.4 | 1.2 | 7.6
CC1=Nc2cc(C(=O)NCC3CCCO3)ccc2Sc2ccc(Br)cc21 (stereo not given) | -4.1 | -0.5 | -1.4 | -3.3 | 0.9 | -1.4 | . | .
Cc1oc2cc3oc(=O)c(CCC(=O)NCCC(=O)O)c(C)c3cc2c1C | 9.7 | -2.5 | 1.8 | 3.1 | 4.8 | 1.8 | . | .
CC(C)(C)c1cc(NC(=O)C2(C)CCN2C(=O)C2(c3ccccc3)CCCC2)no1 (stereo not given) | 0.3 | -3.2 | 0.2 | 9.3 | -2.6 | -1.0 | . | .
COc1cc2c(cc1OC)C(C(N)=O)NCC2 (stereo not given) | 1.5 | -2.8 | -0.6 | -0.4 | -0.2 | -0.3 | . | .
COC(=O)[C@]12C[C@H](CC(=O)NCc3cccs3)C(=O)N(Cc3ccc(Cl)cc3Cl)C1=C[C@H](C(C)(C)C)O[C@@H]2C | 5.2 | -1.7 | . | . | 3.8 | 1.1 | . | .
O=C(COC(=O)/C=C/c1ccco1)Nc1ncc(Cl)cc1Cl | 7.5 | 4.9 | -1.4 | 41.2 | -3.6 | 7.6 | . | .
O=C(/C=C/c1ccc(Cl)cc1)NC(=S)Nc1ccc(NC(=O)c2ccco2)cc1 | 0.8 | -0.5 | -0.7 | 58.2* | -1.8 | 1.1 | 2.0 | -2.6
CC(C)C(=O)Nc1cc(S(=O)(=O)N2CCOCC2)ccc1N1CCCCC1 | 4.0 | -4.8 | -0.4 | 2.5 | 9.3 | 17.7 | . | .
Clc1ccccc1-c1ccc(/C=N/Nc2nncc(-c3ccccc3)n2)o1 | 9.1 | 1.6 | 1.9 | 69.0* | 3.2 | -1.6 | -1.2 | -5.2
Cc1ccc(S(=O)(=O)Nc2nc3ccccc3nc2N2CCOCC2)cc1 | 2.2 | 0.5 | -0.8 | -1.1 | 2.0 | 0.6 | . | .
CNC(=O)Cn1nc(C)c2ccccc2c1=O | 2.5 | -0.4 | 0.2 | 2.8 | -0.5 | -3.1 | . | .
CCC(=O)c1ccc(OCc2cn(CC(=O)c3ccc(O)cc3)nn2)cc1 | 6.0 | 6.6 | -0.4 | 53.8* | 8.4 | 21.7* | 10.2 | -2.7
COc1ccccc1NC(=O)COC(=O)c1cc2ccccc2cc1O | 6.4 | 2.4 | -0.9 | 5.2 | -0.9 | -0.3 | . | .
CCc1nnc(NC(=O)c2ccc(NS(=O)(=O)c3ccccc3)cc2)s1 | 21.4 | 1.5 | 5.3 | -0.8 | 6.7 | 0.8 | . | .
O=c1c(C=Nc2ccc(Cl)cc2)c[nH]n1-c1cccc(Cl)n1 | 3.2 | -1.2 | -0.2 | 75.0* | -2.5 | 1.6 | 2.1 | -6.3
SMILES | rCAG RNA binder | LEDGF integ inh | PG9 Ab binder | DNMT1 block | MBD2 DNA inh | UHRF1 binding | DNMT1 inh conf | Beacon interf | others
Cc1ccc2nc(Nc3ccc4[nH]c(=O)[nH]c4c3)c(-n3nc(C)cc3C)nc2c1 | 16.8 | -1.3 | 0.4 | 51.0* | -3.0 | -2.0 | 2.9 | 1.8
O=C(/C=C/c1cccs1)NC(=S)NNC(=O)c1ccccc1O | 37.6* | -4.4 | -0.1 | 0.9 | 1.7 | -4.6 | . | .
COc1ccc(OC)c2sc(NC(=O)c3ccc(Cl)s3)nc12 | 1.1 | -3.0 | 0.6 | 60.8* | 6.3 | 0.2 | 6.3 | 0.0
Cc1ccc(N2CC(C(=O)NCCN3CCOCC3)CC2=O)cc1C (stereo not given) | 2.1 | -2.8 | -2.2 | 2.6 | 1.1 | 1.3 | . | .
Cc1ccc(NC(=O)CCC(=O)OCC(=O)c2ccc(-c3ccccc3)cc2)cc1 | 9.2 | -3.1 | 3.9 | 51.2* | 3.6 | -2.8 | 4.7 | 0.3
CCc1nc2sc3ccccc3c(=O)c2c(=O)n1Cc1ccco1 | 17.5 | 7.6 | 0.3 | 87.8* | -0.6 | 6.2 | 3.2 | 4.7
COc1cc2c(cc1NC(=O)Nc1ccc(F)cc1)oc1ccccc12 | 7.0 | -0.2 | 1.9 | 83.0* | 2.0 | 9.5 | 3.2 | 5.9
COc1ccc(C(C(=O)NC2CCCCC2)n2c(=O)c(-c3ccco3)nc3ccccc32)cc1 (stereo not given) | 25.5 | 2.8 | -0.9 | . | -1.2 | -4.3 | . | .
Cc1cccc(OCC(=O)Nc2cccc(-c3nnc(-c4ccccc4)o3)c2)c1C | 2.1 | 0.5 | 0.1 | 57.1* | -4.2 | -2.1 | -2.1 | -3.4
CC(C)Cn1c(N)c(C(=O)NCC2CCCO2)c2nc3ccccc3nc21 (stereo not given) | 2.4 | 4.7 | 0.0 | 74.2* | -6.9 | 0.7 | 9.9 | 1.3
C=CCn1c(N)c(C(=O)OC(C)CC)c2nc3ccccc3nc21 (stereo not given) | -0.9 | 3.7 | -0.6 | 69.5* | -5.8 | -10.8 | 7.7 | 6.9
CN(C=[N+](C)C)c1cccc2c1C(=O)c1ccccc1C2=O | -9.4 | 2.0 | -2.3 | 61.6* | -3.9 | 2.6 | 4.9 | 5.8
CCOc1ccc(OCc2ccc(C(=O)NN)o2)cc1 | 2.3 | 1.4 | 0.8 | -3.6 | -10.5 | -3.0 | . | .
CCCCNC(=O)C1(O)c2cc(Br)ccc2NC(=O)N1c1cccc(OC)c1 (stereo not given) | 2.9 | 0.4 | -3.2 | 0.6 | -0.6 | 0.0 | . | .
Cc1cccc(OCC(=O)Nc2ccc(N3CCCC3)cc2)c1C | 10.3 | 1.8 | 0.9 | 58.9* | -7.8 | -7.8 | 20.7 | -5.1 | Beacon interf DR=>99
